Compound activity as filed in PubChem.
This is a sample that favours compounds with a hit; in the whole collection about 14% have one here.
4-MU autofl = compounds fluorescent in 4-MU spectral region; 59,000 compounds, 11% hits; compound autofluorescence, 340/450 nm, 4-MU equivalents; stronger effect = higher value; max dye-equivalent concentration, M; in the data active = max dye-equivalent concentration above about 10 nM; inconclusive = mostly about 1.1 nM to 9.6 nM
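Compounds in 100 mM Tris, pH 8.0, incubated 15 min at room temperature, then fluorescence read at 340 nm excitation/450 nm emission. Signal converted to 4-MU dye-equivalent concentration using an on-plate six-point 4-MU standard curve.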
HADH2 inhib = inhibitors of human HADH2 dehydrogenase | Potency, µM (top dose mostly 57.1 µM), without a hit: top-dose activity change, negative = inhibition, most hits filed as inhibitors | 73,000 compounds, 3.4% hits | recombinant HADH2, NADH fluorescence, beta-hydroxybutyryl-CoA; also: potency is read from the fitted curve at half-maximal effect; % is scaled to controls: 0 for no effect and ±100 for the full control effect; nearly all actives have a fitted effect of over 60% in size
Target sequence (Q99714 whole entry, looked up, one chain of several): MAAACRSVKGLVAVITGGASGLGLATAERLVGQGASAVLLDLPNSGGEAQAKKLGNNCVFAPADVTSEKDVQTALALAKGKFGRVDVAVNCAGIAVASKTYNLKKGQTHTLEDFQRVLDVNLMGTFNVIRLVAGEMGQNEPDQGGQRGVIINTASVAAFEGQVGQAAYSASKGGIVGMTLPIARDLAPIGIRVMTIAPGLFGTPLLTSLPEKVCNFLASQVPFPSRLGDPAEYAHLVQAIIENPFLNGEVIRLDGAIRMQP
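Activity measured as NADH fluorescence gain (360/450 nm), taken as the change between first and last reads of a 4-min kinetic run. Conditions: pH 9.0 Tris buffer, 20 nM E. coli-expressed His-tagged enzyme, 1 mM NAD+, 90 uM beta-hydroxybutyryl-CoA; 15-min compound preincubation.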
AID923 = qHTS Assay for Allosteric/Competitive Inhibitors of Caspase-1: Spectroscopic Profiling in AFC Spectral Region. compound fluorescence, AFC spectral region (405/520 nm). Potency, µM (highest dose often 57.5 µM), without a hit: at the highest dose fluorescence increase, actives largely listed as activators. 75,000 compounds, 1.1% hits; also: potency is read from the fitted curve at half-maximal effect; 0% is about no effect
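Titrations up to 57 uM read every 20 sec for 3 min (405/520 nm) with 50 nM caspase 1 and 5 uM Ac-WEHD-AFC, pH 7.5 HEPES buffer. Fluorescence-vs-time intercept gave baseline, scaled against on-plate AFC standard.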
HSD17B inhib = HSD17B dehydrogenase inhibition; Q99714; recombinant HSD17B10, NADH fluorescence kinetic; Potency, µM (titrated, usually from 57.1 µM), for inactives: top-dose activity change, negative = inhibition, actives largely listed as inhibitors; 75,000 compounds, 7.6% hits;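 also: the protocol describes HADH2 (HSD17B10) and not the HSD17B4 of the title; potency is read from the fitted curve at half-maximal effect; % is scaled to controls: 0 for no effect and ±100 for the full control effect; nearly all actives have a fitted effect of over 70% in size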
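20 nM HADH2, pH 9.0 Tris/Tween; cpd preinc 15 min RT; start w/ 1 mM NAD+ + 90 uM b-hydroxybutyryl-CoA; kinetic fluor ex360/em450 q30s x 4 min; delta last-first.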
CRE Fsk mod = alters forskolin-stimulated CRE reporter signaling in CHO cells | CHO CRE-bla reporter (cAMP response element driving beta-lactamase), forskolin EC10, beta-lactamase ratio | AID 662 | Potency, µM (highest dose often 38.2 µM), inactives show at the highest dose activity change, negative = inhibition, most hits filed as activators | 71,000 compounds, 2.5% hits; active = well fitted activation curve with a large enough effect in the signal ratio, with a control signal flat, not every such curve was filed as active; inconclusive = small, poorly fitted or top-dose-only effect, or effect the other way, or a change in a side signal; the % refers to the signal ratio; also: potency is read from the fitted curve at half-maximal effect; % of control where 0% means no effect
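Titrated compounds plus EC10 NKH 477 on CHO CRE-bla cells, 3 h, 37 °C. CCF4, 2 h RT. Ratio 460/530 nm → AC50.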
A350 autofl = compound fluoresces in the Alexa 350 spectral region; Compound autofluorescence, 340/450 nm, Alexa 350 dye-equivalents; stronger effect = higher value; max dye-equivalent concentration, M; 59,000 compounds, 11% hits; AID 590; in the data active = max dye-equivalent concentration above about 10 nM; inconclusive = mostly about 1.1 nM to 9.6 nM
* marks the source's active call; other numbers are inactive results; i = inactive; ? = inconclusive; . = no result shown; ! = repeats disagree. Unless noted, calls follow the shape of the dose curve; as a rule, active = well fitted curve in the direction sought with a large enough effect; inconclusive = small, poorly fitted or top-dose-only effect, or another doubt; inactive = no such curve, though single readings can be large; an effect the other way counts as inactive or inconclusive.

SMILES | 4-MU autofl | HADH2 inhib | AID923 | HSD17B inhib | CRE Fsk mod | A350 autofl
CN=Cc1sc2ccccc2c1O | ? | -9% | 9% | -11% | -2% | ?
O=C(c1cnccn1)N1CCN(C/C=C/c2ccccc2)CC1 | i | -4% | -1% | 6% | -3% | i
CCOC(=O)N1CCN(c2cc(C)nc3nc(C)nn23)CC1 | . | -5% | 2% | 4% | 15% | .
Cn1c(SCc2ccccc2Cl)nnc1-c1cnccn1 | 1.9e-07M* | -7% | 7% | 25µM* | 8% | 7.6e-08M*
O=C1CCCC(O)=C1C(C#Cc1ccccc1)C1=C(O)CCCC1=O | i | 13µM* | 1% | ? | 0% | i
Cc1ccc2[nH]c(=O)c(CN(CCCO)S(=O)(=O)c3c(C)ccc4nsnc34)cc2c1 | i | 2% | 0% | 5% | -3% | i
CCCn1c(-c2ccc(F)cc2)nc2c(NCCN3CCCC3)nc(C)nc21 | . | -12% | 1% | 32µM* | 6% | .
COc1cc(C2NC(=O)c3ccccc3O2)cc(OC)c1OC (stereo not given) | ? | 1% | 0% | 25µM* | -13% | ?
CC1CCCC(C(=O)O)N1C(=O)CCSC(=O)c1ccccc1 (stereo not given) | 2.5e-08M* | -6% | 4% | -1% | -12% | 3e-08M*
